Measured values: the supplement of paper PMC5662767
Structures can show the parent of a compound that is named as a salt.

Tested on: Drosophila S2 cl14 SmoIP sensor cells
Test: normalized SmoIP GFP fluorescence (untreated unstimulated = 0%, untreated Hh-stimulated = 100%); higher = more Smo activation sensor fluorescence
Details: stimulation: Hh conditioned medium (+Hh); compound concentration: 2 uM; 24 h
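Further: flow cytometry read-out as median GFP intensity of gated cells, compounds added 30 min before Hh-conditioned or mock medium, mock-treated cells serving as unstimulated baseline.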

SMILES	normalized SmoIP GFP fluorescence
CC[C@@]1(O)C(=O)OCc2c1cc1n(c2=O)Cc2cc3c(CN(C)C)c(O)ccc3nc2-1 [Topotecan-Hydrochloride]	110%
CNCCCC12CCC(c3ccccc31)c1ccccc12 [Maprotiline-hydrochloride]	123%
CCC(C)(Oc1ccc(C2(c3ccc(OC(C)(CC)C(=O)O)cc3)CCCCC2)cc1)C(=O)O (stereo unspecified) [clinofibrate]	131%
COc1cc(CCc2cc(NC(=O)c3ccc(N4CC(C)NC(C)C4)cc3)n[nH]2)cc(OC)c1 (stereo unspecified)	114%
O=C(COc1cccc2c(=O)[nH]ccc12)c1ccccc1	139%
NC(=O)c1ccc(I)c([N+](=O)[O-])c1	115%
Cc1ccc(NC(=O)c2cccc(N(C)C)c2)cc1NC(=O)c1ccc(O)cc1	120%
NS(=O)(=O)C#Cc1ccccc1 [pifithrin-u]	103%
CNC(=O)c1ccc(C)c(-n2c(C)cc(OCc3ccc(F)cc3F)c(Br)c2=O)c1	130%
COc1cc(N2CCC(N)CC2)ccc1Nc1ncc(Cl)c(-c2c[nH]c3ccccc23)n1	113%
Nc1cccc(-c2cc3c(Oc4cccc(O)c4)ncnc3[nH]2)c1	96.5%
CNC(=O)c1ccc(N2C(=S)N(c3cnc(C#N)c(C(F)(F)F)c3)C(=O)C23CCC3)cc1F	105%
O=C(Nc1cccc(Cl)c1)Nc1ncc(CCNc2ncnc3ccsc23)s1	127%
CN1CCC(=C2c3ccccc3CC(=O)c3sccc32)CC1 [ketotifen-fumarate-zaditor]	118%
CCCc1cc(C)[nH]c(=O)c1CNC(=O)c1cc(-c2ccc(N3CCN(C(C)C)CC3)nc2)cc2c1cnn2C(C)C	116%
CCN(Cc1ccncc1)C(=O)C(CO)c1ccccc1 (stereo unspecified) [tropicamide]	104%
O=C(N/N=C/c1ccc(O)c(O)c1)c1cc2ccccc2cc1O [dynasore]	129%
CC1(C)CCC2=C(O1)c1ccccc1C(=O)C2=O [beta-lapachone]	113%
CN1CCN(c2cccc(Nc3nc4c(-c5ccc(S(C)(=O)=O)cc5)cccn4n3)c2)CC1	92.1%

SMILES	normalized SmoIP GFP fluorescence
CC(=O)Oc1cc2c(s1)CCN(C(C(=O)C1CC1)c1ccccc1F)C2 (stereo unspecified) [Prasugrel]	107%
O[C@H](CNC[C@@H](O)[C@H]1CCc2cc(F)ccc2O1)[C@@H]1CCc2cc(F)ccc2O1 [Nebivolol(Bystolic)]	109%
Nc1cccc2c1C(=O)N(C1CCC(=O)NC1=O)C2=O (stereo unspecified) [Pomalidomide(CC-4047)]	103%
CCN1CCN(Cc2ccc(-c3cc4c(N[C@H](C)c5ccccc5)ncnc4[nH]3)cc2)CC1	97%
COc1ccnc2[nH]cc(C(=O)C(=O)N3CCN(C(=O)c4ccccc4)C[C@H]3C)c12	142%
CN1CCN(S(=O)(=O)c2ccc(-c3cnc(N)c(C(=O)Nc4cccnc4)n3)cc2)CC1	112%
CC(C)OC(=O)OCOP(=O)(CO[C@H](C)Cn1cnc2c(N)ncnc21)OCOC(=O)OC(C)C [Tenofovir-Disoproxil-Fumarate]	91.2%
Oc1ccc(Nc2nc(-c3ccc(Cl)cc3)cs2)cc1	113%
CC1CCc2cc(F)cc3c(=O)c(C(=O)O)cn1c23 (stereo unspecified) [flumequine]	106%
C[C@@H](O[C@H]1OCCN(Cc2n[nH]c(=O)[nH]2)[C@H]1c1ccc(F)cc1)c1cc(C(F)(F)F)cc(C(F)(F)F)c1 [Aprepitant]	115%
CNCCC(Oc1ccc(C(F)(F)F)cc1)c1ccccc1 (stereo unspecified) [Fluoxetine-hydrochloride]	111%
CN(C)Cc1ccc(-c2nc3cccc4c3n2CCNC4=O)cc1	120%
COCCCOc1cc(C[C@@H](C[C@H](N)[C@@H](O)C[C@H](C(=O)NCC(C)(C)C(N)=O)C(C)C)C(C)C)ccc1OC [Aliskiren-hemifumarate]	126%
O=C(Nc1cccnc1)N1CCC(Cc2cccc(Oc3ccc(C(F)(F)F)cn3)c2)CC1	116%
CC(C)(O)CC(=O)NCCn1ccc2ncnc(Nc3ccc(Oc4cccc(C(F)(F)F)c4)c(Cl)c3)c21	116%
N#Cc1ccc2[nH]c(O)c(-c3ccc(CN4CCOCC4)cn3)c2c1	108%
CCCCN(Cc1ccc(C(=O)NO)cc1)C(=O)Nc1ccccc1 [nexturastat-a]	105%
Cn1c(=O)c(F)c(Nc2ccc(I)cc2F)c2c(=O)n(C[C@@H](O)CO)cnc21	262%
Cc1nc(NC(=O)N2CCC[C@H]2C(N)=O)sc1-c1ccnc(C(C)(C)C(F)(F)F)c1	102%

Same assay, conditions: stimulation: mock conditioned medium (-Hh); compound concentration: 2 uM; 24 h

SMILES	normalized SmoIP GFP fluorescence
CC[C@@]1(O)C(=O)OCc2c1cc1n(c2=O)Cc2cc3c(CN(C)C)c(O)ccc3nc2-1 [Topotecan-Hydrochloride]	15.7%
CNCCCC12CCC(c3ccccc31)c1ccccc12 [Maprotiline-hydrochloride]	-0.116%
CCC(C)(Oc1ccc(C2(c3ccc(OC(C)(CC)C(=O)O)cc3)CCCCC2)cc1)C(=O)O (stereo unspecified) [clinofibrate]	-14.5%
COc1cc(CCc2cc(NC(=O)c3ccc(N4CC(C)NC(C)C4)cc3)n[nH]2)cc(OC)c1 (stereo unspecified)	2.97%
O=C(COc1cccc2c(=O)[nH]ccc12)c1ccccc1	0.334%
NC(=O)c1ccc(I)c([N+](=O)[O-])c1	-5.22%
Cc1ccc(NC(=O)c2cccc(N(C)C)c2)cc1NC(=O)c1ccc(O)cc1	-14.7%
NS(=O)(=O)C#Cc1ccccc1 [pifithrin-u]	-0.0369%
CNC(=O)c1ccc(C)c(-n2c(C)cc(OCc3ccc(F)cc3F)c(Br)c2=O)c1	-8.41%
COc1cc(N2CCC(N)CC2)ccc1Nc1ncc(Cl)c(-c2c[nH]c3ccccc23)n1	-2.48%
Nc1cccc(-c2cc3c(Oc4cccc(O)c4)ncnc3[nH]2)c1	0.812%
CNC(=O)c1ccc(N2C(=S)N(c3cnc(C#N)c(C(F)(F)F)c3)C(=O)C23CCC3)cc1F	-0.0369%
O=C(Nc1cccc(Cl)c1)Nc1ncc(CCNc2ncnc3ccsc23)s1	11%
CN1CCC(=C2c3ccccc3CC(=O)c3sccc32)CC1 [ketotifen-fumarate-zaditor]	-13.9%
CCCc1cc(C)[nH]c(=O)c1CNC(=O)c1cc(-c2ccc(N3CCN(C(C)C)CC3)nc2)cc2c1cnn2C(C)C	5.7%
CCN(Cc1ccncc1)C(=O)C(CO)c1ccccc1 (stereo unspecified) [tropicamide]	-2.82%
O=C(N/N=C/c1ccc(O)c(O)c1)c1cc2ccccc2cc1O [dynasore]	1.24%
CC1(C)CCC2=C(O1)c1ccccc1C(=O)C2=O [beta-lapachone]	-0.264%
CN1CCN(c2cccc(Nc3nc4c(-c5ccc(S(C)(=O)=O)cc5)cccn4n3)c2)CC1	-3.39%

SMILES	normalized SmoIP GFP fluorescence
CC(=O)Oc1cc2c(s1)CCN(C(C(=O)C1CC1)c1ccccc1F)C2 (stereo unspecified) [Prasugrel]	-2.42%
O[C@H](CNC[C@@H](O)[C@H]1CCc2cc(F)ccc2O1)[C@@H]1CCc2cc(F)ccc2O1 [Nebivolol(Bystolic)]	19.8%
Nc1cccc2c1C(=O)N(C1CCC(=O)NC1=O)C2=O (stereo unspecified) [Pomalidomide(CC-4047)]	10.4%
CCN1CCN(Cc2ccc(-c3cc4c(N[C@H](C)c5ccccc5)ncnc4[nH]3)cc2)CC1	6.52%
COc1ccnc2[nH]cc(C(=O)C(=O)N3CCN(C(=O)c4ccccc4)C[C@H]3C)c12	15.4%
CN1CCN(S(=O)(=O)c2ccc(-c3cnc(N)c(C(=O)Nc4cccnc4)n3)cc2)CC1	1.21%
CC(C)OC(=O)OCOP(=O)(CO[C@H](C)Cn1cnc2c(N)ncnc21)OCOC(=O)OC(C)C [Tenofovir-Disoproxil-Fumarate]	2.43%
Oc1ccc(Nc2nc(-c3ccc(Cl)cc3)cs2)cc1	-0.151%
CC1CCc2cc(F)cc3c(=O)c(C(=O)O)cn1c23 (stereo unspecified) [flumequine]	-3.79%
C[C@@H](O[C@H]1OCCN(Cc2n[nH]c(=O)[nH]2)[C@H]1c1ccc(F)cc1)c1cc(C(F)(F)F)cc(C(F)(F)F)c1 [Aprepitant]	-5.98%
CNCCC(Oc1ccc(C(F)(F)F)cc1)c1ccccc1 (stereo unspecified) [Fluoxetine-hydrochloride]	1.89%
CN(C)Cc1ccc(-c2nc3cccc4c3n2CCNC4=O)cc1	-14.3%
COCCCOc1cc(C[C@@H](C[C@H](N)[C@@H](O)C[C@H](C(=O)NCC(C)(C)C(N)=O)C(C)C)C(C)C)ccc1OC [Aliskiren-hemifumarate]	-8.59%
O=C(Nc1cccnc1)N1CCC(Cc2cccc(Oc3ccc(C(F)(F)F)cn3)c2)CC1	-0.297%
CC(C)(O)CC(=O)NCCn1ccc2ncnc(Nc3ccc(Oc4cccc(C(F)(F)F)c4)c(Cl)c3)c21	3.66%
N#Cc1ccc2[nH]c(O)c(-c3ccc(CN4CCOCC4)cn3)c2c1	-4.35%
CCCCN(Cc1ccc(C(=O)NO)cc1)C(=O)Nc1ccccc1 [nexturastat-a]	6.74%
Cn1c(=O)c(F)c(Nc2ccc(I)cc2F)c2c(=O)n(C[C@@H](O)CO)cnc21	47.8%
Cc1nc(NC(=O)N2CCC[C@H]2C(N)=O)sc1-c1ccnc(C(C)(C)C(F)(F)F)c1	-1.23%
